# Laboratory results as given in article PMC7862700, “An all-to-all approach to the identification of sequence-specific readers for epigenetic DNA modifications on cytosine”.
# Key:
# Assay in all cases: DAPPL (digital affinity profiling via proximity ligation, sequencing); 10 mM Tris-HCl pH 7.5, 50 mM NaCl, 1 mM DTT, 4% glycerol, room temperature, 30 min; GST-TFs on glutathione beads, 16-mer random dsDNA library, 0.1% formaldehyde crosslink after washing; high values mean tight binding
# FEV = target: T1, FEV (Homo sapiens, UniProt Q99581 1-238); conditions: protein: recombinant; tags: N-terminal GST; dsDNA, one strand shown
# T1 sequence: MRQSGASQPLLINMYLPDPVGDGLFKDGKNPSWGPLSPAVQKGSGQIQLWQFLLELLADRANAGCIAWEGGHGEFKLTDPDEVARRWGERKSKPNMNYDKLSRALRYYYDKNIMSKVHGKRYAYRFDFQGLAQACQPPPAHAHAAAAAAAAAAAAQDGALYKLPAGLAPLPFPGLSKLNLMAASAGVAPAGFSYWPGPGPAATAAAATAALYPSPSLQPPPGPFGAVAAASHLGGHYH
# Procedure, shortened: (§1)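 Sequencing on an Illumina NextSeq500 followed washing, crosslinking with 0.1% formaldehyde, proximity ligation (BsaI/T4 ligase, 1 h, 37 °C) and PCR amplification of pools that had been incubated for 30 min at room temperature with 200 nmole of a random double-stranded 16-mer DNA library in Tris/NaCl/DTT/glycerol buffer. Each pool held DNA-barcoded human transcription factors, expressed in yeast as GST fusions and captured on glutathione beads, plus a tag-only sample. Binding signal is a hexamer's read frequency for a factor divided by its frequency in the tag-only sample.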
# ETV5 = ETV5 (Homo sapiens, UniProt P41161 1-510); conditions: protein: recombinant; tags: N-terminal GST; dsDNA, one strand shown
# Sequence of ETV5 (P41161 whole entry): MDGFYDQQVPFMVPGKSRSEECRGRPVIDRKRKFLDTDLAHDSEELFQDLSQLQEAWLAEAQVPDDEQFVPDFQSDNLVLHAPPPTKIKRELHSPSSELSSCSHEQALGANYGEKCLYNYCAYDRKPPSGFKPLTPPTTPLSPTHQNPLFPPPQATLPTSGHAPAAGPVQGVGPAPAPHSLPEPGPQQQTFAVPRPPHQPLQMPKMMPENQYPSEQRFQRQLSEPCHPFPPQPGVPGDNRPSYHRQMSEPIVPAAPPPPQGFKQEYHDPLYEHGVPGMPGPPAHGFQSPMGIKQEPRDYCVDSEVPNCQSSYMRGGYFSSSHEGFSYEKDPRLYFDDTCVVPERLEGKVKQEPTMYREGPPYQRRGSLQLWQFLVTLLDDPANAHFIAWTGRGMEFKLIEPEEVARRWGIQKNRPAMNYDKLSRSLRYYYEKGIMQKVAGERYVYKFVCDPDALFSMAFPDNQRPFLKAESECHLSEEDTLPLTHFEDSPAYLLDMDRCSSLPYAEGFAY
# Procedure, shortened: as §1
# HSF1 = HSF1 (Homo sapiens, UniProt Q00613 1-529); conditions: protein: recombinant; tags: N-terminal GST; chain copies: 3; dsDNA, one strand shown
# Sequence of HSF1 (Q00613 whole entry): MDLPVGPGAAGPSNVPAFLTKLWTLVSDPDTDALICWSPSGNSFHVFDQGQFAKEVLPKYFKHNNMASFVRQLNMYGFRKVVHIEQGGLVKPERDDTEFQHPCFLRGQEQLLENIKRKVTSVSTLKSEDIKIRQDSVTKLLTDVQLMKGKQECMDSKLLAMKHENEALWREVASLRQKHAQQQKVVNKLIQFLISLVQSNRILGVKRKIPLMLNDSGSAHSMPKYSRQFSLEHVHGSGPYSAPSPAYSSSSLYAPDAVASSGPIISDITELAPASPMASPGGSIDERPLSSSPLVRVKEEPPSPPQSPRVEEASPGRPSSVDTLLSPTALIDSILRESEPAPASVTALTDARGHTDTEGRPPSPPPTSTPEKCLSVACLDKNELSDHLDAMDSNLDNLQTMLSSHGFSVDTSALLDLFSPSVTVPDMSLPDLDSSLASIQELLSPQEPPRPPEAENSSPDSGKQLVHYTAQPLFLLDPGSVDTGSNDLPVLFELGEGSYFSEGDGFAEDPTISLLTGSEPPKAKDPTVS
# Procedure, shortened: as §1
# SPIC = target: T2, SPIC (Homo sapiens, UniProt Q8N5J4 1-248); conditions: protein: recombinant; tags: N-terminal GST; dsDNA, one strand shown
# T2 sequence: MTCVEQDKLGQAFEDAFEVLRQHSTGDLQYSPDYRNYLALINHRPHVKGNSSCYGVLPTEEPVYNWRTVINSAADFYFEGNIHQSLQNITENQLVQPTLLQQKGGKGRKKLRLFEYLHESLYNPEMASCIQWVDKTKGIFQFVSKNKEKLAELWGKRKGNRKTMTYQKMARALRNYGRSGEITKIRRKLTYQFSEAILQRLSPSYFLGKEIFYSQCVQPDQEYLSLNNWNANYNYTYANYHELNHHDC
# Procedure, shortened: as §1
# ELF4 = ELF4 (Homo sapiens, UniProt Q99607 1-663); conditions: protein: recombinant; tags: N-terminal GST; dsDNA, one strand shown
# Sequence of ELF4 (Q99607 whole entry): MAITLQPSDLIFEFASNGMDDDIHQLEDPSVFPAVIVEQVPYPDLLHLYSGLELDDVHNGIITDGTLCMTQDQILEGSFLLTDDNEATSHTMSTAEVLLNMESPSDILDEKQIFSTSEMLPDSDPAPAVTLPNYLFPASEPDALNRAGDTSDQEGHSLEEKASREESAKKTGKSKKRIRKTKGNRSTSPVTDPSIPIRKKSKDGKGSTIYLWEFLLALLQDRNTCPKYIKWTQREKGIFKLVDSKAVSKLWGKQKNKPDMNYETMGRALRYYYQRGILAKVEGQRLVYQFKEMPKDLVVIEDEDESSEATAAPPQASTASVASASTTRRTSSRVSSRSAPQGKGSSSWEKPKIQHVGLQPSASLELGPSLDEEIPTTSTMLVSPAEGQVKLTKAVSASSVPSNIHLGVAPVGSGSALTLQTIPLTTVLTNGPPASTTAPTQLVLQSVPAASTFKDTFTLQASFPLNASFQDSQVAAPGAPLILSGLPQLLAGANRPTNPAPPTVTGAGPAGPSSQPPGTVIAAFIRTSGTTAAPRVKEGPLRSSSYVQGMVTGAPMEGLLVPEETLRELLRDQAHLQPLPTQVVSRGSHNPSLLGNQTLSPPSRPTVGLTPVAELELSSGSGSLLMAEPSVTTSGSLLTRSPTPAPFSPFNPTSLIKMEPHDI
# Procedure, shortened: as §1
# ELK4 = target: T3, ELK4 (Homo sapiens, UniProt P28324-2 1-405); conditions: protein: recombinant; tags: N-terminal GST; dsDNA, one strand shown
# T3 sequence: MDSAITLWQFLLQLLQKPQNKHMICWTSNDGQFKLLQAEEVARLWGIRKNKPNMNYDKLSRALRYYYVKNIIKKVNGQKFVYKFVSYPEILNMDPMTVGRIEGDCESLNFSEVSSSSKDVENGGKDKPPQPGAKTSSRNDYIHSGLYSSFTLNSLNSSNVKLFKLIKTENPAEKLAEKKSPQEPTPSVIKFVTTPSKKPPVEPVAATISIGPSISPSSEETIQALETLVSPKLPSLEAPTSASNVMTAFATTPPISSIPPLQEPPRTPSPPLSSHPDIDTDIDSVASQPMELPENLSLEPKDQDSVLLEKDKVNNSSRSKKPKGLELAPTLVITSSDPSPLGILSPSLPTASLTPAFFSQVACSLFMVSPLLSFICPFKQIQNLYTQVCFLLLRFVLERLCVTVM
# Procedure, shortened: as §1
# ETV2 = target: T4, ETV2 (Homo sapiens, UniProt O00321 1-342); conditions: protein: recombinant; tags: N-terminal GST; dsDNA, one strand shown
# T4 sequence: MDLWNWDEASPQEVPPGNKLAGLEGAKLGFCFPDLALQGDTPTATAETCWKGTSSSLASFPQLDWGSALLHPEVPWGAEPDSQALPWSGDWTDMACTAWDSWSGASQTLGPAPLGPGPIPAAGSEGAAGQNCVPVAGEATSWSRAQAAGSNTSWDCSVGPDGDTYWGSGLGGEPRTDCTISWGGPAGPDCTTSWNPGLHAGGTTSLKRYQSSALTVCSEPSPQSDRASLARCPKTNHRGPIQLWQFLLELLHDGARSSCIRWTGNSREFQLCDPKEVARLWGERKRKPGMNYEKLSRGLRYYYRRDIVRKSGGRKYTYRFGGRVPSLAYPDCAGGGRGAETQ
# Procedure, shortened: as §1
# ELF3 = target: T5, ELF3 (Homo sapiens, UniProt P78545 1-371); conditions: protein: recombinant; tags: N-terminal GST; dsDNA, one strand shown
# T5 sequence: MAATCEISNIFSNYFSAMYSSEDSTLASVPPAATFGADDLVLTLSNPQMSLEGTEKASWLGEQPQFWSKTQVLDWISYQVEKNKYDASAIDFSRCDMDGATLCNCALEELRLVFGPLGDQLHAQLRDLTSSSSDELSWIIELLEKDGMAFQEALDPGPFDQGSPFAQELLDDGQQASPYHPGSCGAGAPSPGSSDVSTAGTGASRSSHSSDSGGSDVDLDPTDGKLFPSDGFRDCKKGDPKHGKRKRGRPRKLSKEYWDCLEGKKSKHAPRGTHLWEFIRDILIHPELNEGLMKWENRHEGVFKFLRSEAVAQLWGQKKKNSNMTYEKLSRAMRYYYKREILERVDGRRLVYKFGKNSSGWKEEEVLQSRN
# Procedure, shortened: as §1
# CRX = CRX (Homo sapiens, UniProt O43186 1-299); conditions: protein: recombinant; tags: N-terminal GST; dsDNA, one strand shown
# Sequence of CRX (O43186 whole entry): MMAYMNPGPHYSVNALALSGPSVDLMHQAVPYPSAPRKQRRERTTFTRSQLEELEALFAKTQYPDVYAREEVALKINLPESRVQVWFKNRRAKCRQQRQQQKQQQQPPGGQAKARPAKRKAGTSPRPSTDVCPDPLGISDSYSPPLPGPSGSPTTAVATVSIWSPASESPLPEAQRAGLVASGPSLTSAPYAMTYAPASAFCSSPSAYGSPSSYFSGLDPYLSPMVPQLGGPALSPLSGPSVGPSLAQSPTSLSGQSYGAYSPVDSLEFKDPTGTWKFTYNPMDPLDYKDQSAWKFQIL
# Procedure, shortened: as §1
# ETV1 = ETV1 (Homo sapiens, UniProt P50549 1-477); conditions: protein: recombinant; tags: N-terminal GST; dsDNA, one strand shown
# Sequence of ETV1 (P50549 whole entry): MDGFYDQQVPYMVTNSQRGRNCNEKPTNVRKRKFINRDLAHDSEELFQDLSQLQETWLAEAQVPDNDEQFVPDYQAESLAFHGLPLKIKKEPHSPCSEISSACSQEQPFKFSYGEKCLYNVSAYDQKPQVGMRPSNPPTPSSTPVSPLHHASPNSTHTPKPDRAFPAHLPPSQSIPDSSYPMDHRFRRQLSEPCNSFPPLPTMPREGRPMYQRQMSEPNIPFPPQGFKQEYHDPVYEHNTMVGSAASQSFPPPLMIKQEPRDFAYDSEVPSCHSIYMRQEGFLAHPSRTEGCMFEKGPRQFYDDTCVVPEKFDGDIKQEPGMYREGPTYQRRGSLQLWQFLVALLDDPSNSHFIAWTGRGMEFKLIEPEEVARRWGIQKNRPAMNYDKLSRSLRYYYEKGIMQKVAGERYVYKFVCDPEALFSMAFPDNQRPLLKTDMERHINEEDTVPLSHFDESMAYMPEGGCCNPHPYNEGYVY
# Procedure, shortened: as §1
# ERF = target: T6, ERF (Homo sapiens, UniProt P50548 1-548); conditions: protein: recombinant; tags: N-terminal GST; dsDNA, one strand shown
# T6 sequence: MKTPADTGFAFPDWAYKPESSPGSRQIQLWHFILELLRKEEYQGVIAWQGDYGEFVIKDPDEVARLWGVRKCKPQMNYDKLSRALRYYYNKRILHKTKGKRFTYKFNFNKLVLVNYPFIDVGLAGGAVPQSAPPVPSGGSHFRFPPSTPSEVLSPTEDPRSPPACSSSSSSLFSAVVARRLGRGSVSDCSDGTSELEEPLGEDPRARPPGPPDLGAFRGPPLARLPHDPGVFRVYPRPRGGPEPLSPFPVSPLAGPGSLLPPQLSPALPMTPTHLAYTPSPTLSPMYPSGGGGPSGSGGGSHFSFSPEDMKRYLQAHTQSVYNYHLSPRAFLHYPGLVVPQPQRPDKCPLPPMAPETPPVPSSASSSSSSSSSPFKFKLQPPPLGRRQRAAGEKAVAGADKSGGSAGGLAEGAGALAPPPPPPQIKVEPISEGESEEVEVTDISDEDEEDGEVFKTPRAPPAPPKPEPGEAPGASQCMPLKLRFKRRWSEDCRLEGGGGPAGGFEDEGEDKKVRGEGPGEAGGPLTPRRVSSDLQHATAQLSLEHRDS
# Procedure, shortened: as §1
# ETV3L = target: T7, ETV3L (Homo sapiens, UniProt Q6ZN32 1-361); conditions: protein: recombinant; tags: N-terminal GST; dsDNA, one strand shown
# T7 sequence: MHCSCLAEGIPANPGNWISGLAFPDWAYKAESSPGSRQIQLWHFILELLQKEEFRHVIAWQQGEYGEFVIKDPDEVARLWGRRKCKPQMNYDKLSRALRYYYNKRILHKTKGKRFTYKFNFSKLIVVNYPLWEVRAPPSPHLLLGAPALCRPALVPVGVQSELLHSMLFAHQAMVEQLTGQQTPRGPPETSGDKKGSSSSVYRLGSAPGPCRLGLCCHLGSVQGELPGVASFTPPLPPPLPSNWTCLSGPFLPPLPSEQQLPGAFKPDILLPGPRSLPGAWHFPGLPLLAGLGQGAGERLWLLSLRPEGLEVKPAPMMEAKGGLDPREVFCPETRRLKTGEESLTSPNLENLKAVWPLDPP
# Procedure, shortened: as §1
# ETS2 = target: T8, ETS2 (Homo sapiens, UniProt P15036 1-469); conditions: protein: recombinant; tags: N-terminal GST; dsDNA, one strand shown
# T8 sequence: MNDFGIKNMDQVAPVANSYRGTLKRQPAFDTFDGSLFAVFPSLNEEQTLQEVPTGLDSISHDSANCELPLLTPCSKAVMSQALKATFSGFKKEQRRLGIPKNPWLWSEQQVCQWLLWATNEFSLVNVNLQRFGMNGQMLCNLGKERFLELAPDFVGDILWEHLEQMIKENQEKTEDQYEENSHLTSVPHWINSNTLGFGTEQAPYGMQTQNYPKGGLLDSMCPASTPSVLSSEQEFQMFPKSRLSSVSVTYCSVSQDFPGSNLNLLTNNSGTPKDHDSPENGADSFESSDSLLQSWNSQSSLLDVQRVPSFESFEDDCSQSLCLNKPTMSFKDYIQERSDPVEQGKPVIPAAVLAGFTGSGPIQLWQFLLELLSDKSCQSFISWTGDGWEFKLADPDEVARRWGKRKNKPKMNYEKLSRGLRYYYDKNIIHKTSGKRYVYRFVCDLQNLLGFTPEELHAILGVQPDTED
# Procedure, shortened: as §1
# SPDEF = target: T9, SPDEF (Homo sapiens, UniProt O95238 1-335); conditions: protein: recombinant; tags: N-terminal GST; dsDNA, one strand shown
# T9 sequence: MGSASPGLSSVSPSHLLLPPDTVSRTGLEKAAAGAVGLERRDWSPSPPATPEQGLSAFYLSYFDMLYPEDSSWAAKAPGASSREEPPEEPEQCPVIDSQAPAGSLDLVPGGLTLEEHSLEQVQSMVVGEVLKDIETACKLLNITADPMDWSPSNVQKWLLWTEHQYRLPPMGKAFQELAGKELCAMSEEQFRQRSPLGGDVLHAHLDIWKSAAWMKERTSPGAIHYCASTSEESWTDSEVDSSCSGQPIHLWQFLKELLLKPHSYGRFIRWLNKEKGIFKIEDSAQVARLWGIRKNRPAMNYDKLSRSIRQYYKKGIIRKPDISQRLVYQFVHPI
# Procedure, shortened: as §1
# ETV7 = target: T10, ETV7 (Homo sapiens, UniProt Q9Y603 1-341); conditions: protein: recombinant; tags: N-terminal GST; dsDNA, one strand shown
# T10 sequence: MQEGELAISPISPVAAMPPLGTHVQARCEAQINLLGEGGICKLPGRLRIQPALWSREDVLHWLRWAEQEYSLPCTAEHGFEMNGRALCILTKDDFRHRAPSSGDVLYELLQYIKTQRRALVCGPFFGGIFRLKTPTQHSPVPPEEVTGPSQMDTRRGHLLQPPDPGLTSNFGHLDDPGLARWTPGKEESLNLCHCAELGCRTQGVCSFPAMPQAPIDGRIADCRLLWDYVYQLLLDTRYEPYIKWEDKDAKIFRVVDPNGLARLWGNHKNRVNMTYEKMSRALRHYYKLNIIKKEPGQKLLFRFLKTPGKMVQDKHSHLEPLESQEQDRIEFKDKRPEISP
# Procedure, shortened: as §1
# ELF5 = target: T11, ELF5 (Homo sapiens, UniProt Q9UKW6-2 1-255); conditions: protein: recombinant; tags: N-terminal GST; dsDNA, one strand shown
# T11 sequence: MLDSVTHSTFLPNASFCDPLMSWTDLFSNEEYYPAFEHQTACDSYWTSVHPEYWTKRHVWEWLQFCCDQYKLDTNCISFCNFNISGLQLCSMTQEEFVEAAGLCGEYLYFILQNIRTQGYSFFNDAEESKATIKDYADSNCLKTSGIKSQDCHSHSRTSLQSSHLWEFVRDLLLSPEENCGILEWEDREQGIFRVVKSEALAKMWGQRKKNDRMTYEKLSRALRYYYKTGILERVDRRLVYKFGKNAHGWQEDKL
# Procedure, shortened: as §1
# ETV3 = target: T12, ETV3 (Homo sapiens, UniProt P41162-2 1-143); conditions: protein: recombinant; tags: N-terminal GST; dsDNA, one strand shown
# T12 sequence: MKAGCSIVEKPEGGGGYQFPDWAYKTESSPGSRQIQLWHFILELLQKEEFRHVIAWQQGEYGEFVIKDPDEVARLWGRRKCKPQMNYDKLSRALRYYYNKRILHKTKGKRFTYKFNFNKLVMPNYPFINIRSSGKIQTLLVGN
# Procedure, shortened: as §1
# ETV6 = ETV6 (Homo sapiens, UniProt P41212 1-452); conditions: protein: recombinant; tags: N-terminal GST; dsDNA, one strand shown
# Sequence of ETV6 (P41212 whole entry): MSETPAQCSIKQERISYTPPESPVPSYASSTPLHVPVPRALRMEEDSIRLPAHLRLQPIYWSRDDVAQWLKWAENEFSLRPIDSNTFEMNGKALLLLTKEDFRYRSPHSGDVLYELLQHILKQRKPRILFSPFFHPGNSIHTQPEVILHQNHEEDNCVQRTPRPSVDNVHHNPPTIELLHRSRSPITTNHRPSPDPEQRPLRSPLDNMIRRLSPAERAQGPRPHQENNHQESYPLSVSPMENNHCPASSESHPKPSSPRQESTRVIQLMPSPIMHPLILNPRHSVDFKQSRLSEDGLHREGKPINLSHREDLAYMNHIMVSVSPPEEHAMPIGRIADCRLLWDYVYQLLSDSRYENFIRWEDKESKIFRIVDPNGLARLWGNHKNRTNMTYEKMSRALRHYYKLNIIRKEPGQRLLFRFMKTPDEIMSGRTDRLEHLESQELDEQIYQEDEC
# Procedure, shortened: as §1
sequence,measurement,setting,value
GTTCTT,binding signal,FEV,"1.11 fold enrichment (6-mer frequency, TF over GST control)"
same,binding signal,ETV5,"1.23 fold enrichment (6-mer frequency, TF over GST control)"
same,binding signal,HSF1,"1.36 fold enrichment (6-mer frequency, TF over GST control)"
same,binding signal,SPIC,"1.12 fold enrichment (6-mer frequency, TF over GST control)"
same,binding signal,ELF4,"1.18 fold enrichment (6-mer frequency, TF over GST control)"
same,binding signal,ELK4,"1.23 fold enrichment (6-mer frequency, TF over GST control)"
same,binding signal,ETV2,"1.15 fold enrichment (6-mer frequency, TF over GST control)"
same,binding signal,ELF3,"1.31 fold enrichment (6-mer frequency, TF over GST control)"
same,binding signal,CRX,"1.12 fold enrichment (6-mer frequency, TF over GST control)"
same,binding signal,ETV1,"1.21 fold enrichment (6-mer frequency, TF over GST control)"
same,binding signal,ERF,"1.16 fold enrichment (6-mer frequency, TF over GST control)"
same,binding signal,ETV3L,"1.28 fold enrichment (6-mer frequency, TF over GST control)"
same,binding signal,ETS2,"1.2 fold enrichment (6-mer frequency, TF over GST control)"
same,binding signal,SPDEF,"1.06 fold enrichment (6-mer frequency, TF over GST control)"
same,binding signal,ETV7,"1.18 fold enrichment (6-mer frequency, TF over GST control)"
same,binding signal,ELF5,"1.24 fold enrichment (6-mer frequency, TF over GST control)"
same,binding signal,ETV3,"1.09 fold enrichment (6-mer frequency, TF over GST control)"
same,binding signal,ETV6,"1.15 fold enrichment (6-mer frequency, TF over GST control)"
